# Reference: PMC5540273 (PLoS ONE, 2017)
# System: LRRK2
# Conditions: concentration: 1 μM, replicates: in singlicate; n = 1
# 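Note: KINOMEscan kinase panel screen.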
row,SMILES,%Inh [%]
1,CN1C(=O)C(Nc2ccc(Cl)c(C(=O)O)c2)=C(c2ccc(Cl)cc2)C1=O [SB-404290],0
2,Cc1nnc(-c2ccc3occ(-c4ccc(S(C)=O)cc4)c3c2)[nH]1 (stereo not shown),0
3,Clc1cc(Cl)cc(Nc2ccnc(Nc3cc(Cl)cc(Cl)c3)n2)c1 [GSK175726],0
4,O=C(Nc1ccc2c(c1)OCO2)NC1CCN(c2ccnc(Nc3ccc(F)cc3)n2)C1 (stereo not shown) [GSK1379724],28
5,CS(=O)(=O)c1ccc(-c2c(-c3ncn[nH]3)sc(N3CCOCC3)c2C#N)cc1,0
6,COc1ccc(C2=C(Nc3cccc(C(=O)O)c3)C(=O)NC2=O)cc1 [SB-390765],0
7,CS(=O)(=O)c1ccc(-c2nc3n(c2-c2ccncc2)CCC3)cc1 [SKF-105942],0
8,C[C@@H]1CCCCN1c1cc(-c2ccc3c(N)n[nH]c3c2)nc(N)n1 [GSK2258759],0
9,COc1ccc2nc(-c3cccc(C)n3)nc(Nc3ccncc3)c2c1 [GSK204919],0
10,O=S(=O)(c1ccc(-c2ccnc3[nH]ccc23)cc1)N1CCCC1 [GSK846226],0
11,Cn1ccc2ncnc(Oc3ccc(NC(=O)Nc4ccccc4)cc3)c21,24
12,Cc1ccc(C(=O)Nc2ccc(Nc3ccnc4cc(-c5ccccn5)ccc34)cc2O)cc1.Cl [GW440146],4
13,COc1ccc(CNC(=O)NC2CCN(c3ccnc(Nc4cc(OC)c(OC)c(OC)c4)n3)C2)cc1 (stereo not shown) [GSK1379748],0
14,Cc1cc(-c2ccc3c(c2)CC[C@@H](N[C@@H](C)c2ccccc2)C3)cnc1N.Cl [GW412617],33
15,Cl.O=C(Nc1cccc(-c2nn3ncccc3c2-c2ccnc(Nc3cccnc3)n2)c1)c1c(F)cccc1F [GSK312879],39
16,COC(=O)c1c(-c2ccccc2)c2cc(OC)ccc2c(=O)n1Cc1ccccc1,0
17,O=C(Nc1n[nH]c2nc(-c3nccs3)c(Br)cc12)C1CC1 [SB-742251],32
18,COc1cc(Nc2nccc(N3CCC(NC(=O)Nc4cc(C)ccc4C)C3)n2)cc(OC)c1OC (stereo not shown) [GSK1379762],22

row,SMILES,%Inh [%]
1,COc1cccc(NC(=O)NC2CCN(c3ccnc(Nc4ccc(F)cc4)n3)C2)c1 (stereo not shown) [GSK1379721],0
2,Cl.Oc1ccc(-c2nc(-c3ccccc3)[nH]c2-c2ccncc2)cc1 [SB-428218],0
3,Cc1ccc(-c2cc(-c3c[nH]nc3-c3ccccn3)ccn2)cc1 [GW684088],0
4,Nc1ncnc2[nH]c(-c3ccccc3)nc12 [AH5015],34
5,O=C(Nc1n[nH]c2cc(-c3cccc(F)c3F)ccc12)C1CC1 [SB-733894],0
6,Cc1ccc(NC(=O)Nc2cc(C(C)(C)C)nn2-c2ccccc2)cc1 [GSK1014915],0
7,Cc1cccc(-c2nc(C)cc(Nc3ccncc3)n2)n1 [GSK257997],0
8,Cn1cncc1-c1ccc2ncnc(Nc3ccc(OCc4ccccc4)cc3)c2c1 [GW320571],21
9,CCn1c(-c2ccccn2)nc2cnccc21 [SB-736398],31
10,Cc1c(Cn2ccn3c(=O)cc(N4CCOCC4)nc23)cccc1C(F)(F)F [GSK2289044],0
11,O=C(O)COc1ncnc2cc(-c3ccc4[nH]ncc4c3)sc12,0
12,O=C(Nc1ccccc1)Nc1cccc(Oc2ccc3nccn3n2)c1,0
13,Cc1ccccc1-n1cnc2c(N)ncnc21 [SKF-97510],0
14,CC(=O)Nc1nc2cnc(Nc3cc(NC(=O)c4cccc(CCC#N)c4)ccc3C)nc2s1,0
15,CC1=C(C(=O)Nc2cc3cn[nH]c3cc2F)C(c2ccc(C(F)(F)F)cc2)CC(=O)N1 (stereo not shown) [GSK429286],12
16,COc1ccc(Nc2nccc(-c3cccc(NC(=O)c4cc5cc(F)ccc5[nH]4)c3)n2)cc1 [GSK1229782],42
17,O=C1NC(=O)C(N2CCc3ccccc32)=C1c1ccccc1Cl [SB-373598],0

# System: LTK
# Conditions: concentration: 1 μM, replicates: in singlicate; n = 1
row,SMILES,%Inh [%]
1,CN1C(=O)C(Nc2ccc(Cl)c(C(=O)O)c2)=C(c2ccc(Cl)cc2)C1=O [SB-404290],9
2,Cc1nnc(-c2ccc3occ(-c4ccc(S(C)=O)cc4)c3c2)[nH]1 (stereo not shown),0
3,Clc1cc(Cl)cc(Nc2ccnc(Nc3cc(Cl)cc(Cl)c3)n2)c1 [GSK175726],0
4,O=C(Nc1ccc2c(c1)OCO2)NC1CCN(c2ccnc(Nc3ccc(F)cc3)n2)C1 (stereo not shown) [GSK1379724],0
5,CS(=O)(=O)c1ccc(-c2c(-c3ncn[nH]3)sc(N3CCOCC3)c2C#N)cc1,28
6,COc1ccc(C2=C(Nc3cccc(C(=O)O)c3)C(=O)NC2=O)cc1 [SB-390765],11
7,CS(=O)(=O)c1ccc(-c2nc3n(c2-c2ccncc2)CCC3)cc1 [SKF-105942],0
8,C[C@@H]1CCCCN1c1cc(-c2ccc3c(N)n[nH]c3c2)nc(N)n1 [GSK2258759],0
9,COc1ccc2nc(-c3cccc(C)n3)nc(Nc3ccncc3)c2c1 [GSK204919],0
10,O=S(=O)(c1ccc(-c2ccnc3[nH]ccc23)cc1)N1CCCC1 [GSK846226],0
11,Cn1ccc2ncnc(Oc3ccc(NC(=O)Nc4ccccc4)cc3)c21,0
12,Cc1ccc(C(=O)Nc2ccc(Nc3ccnc4cc(-c5ccccn5)ccc34)cc2O)cc1.Cl [GW440146],12
13,COc1ccc(CNC(=O)NC2CCN(c3ccnc(Nc4cc(OC)c(OC)c(OC)c4)n3)C2)cc1 (stereo not shown) [GSK1379748],64
14,Cc1cc(-c2ccc3c(c2)CC[C@@H](N[C@@H](C)c2ccccc2)C3)cnc1N.Cl [GW412617],0
15,Cl.O=C(Nc1cccc(-c2nn3ncccc3c2-c2ccnc(Nc3cccnc3)n2)c1)c1c(F)cccc1F [GSK312879],3
16,COC(=O)c1c(-c2ccccc2)c2cc(OC)ccc2c(=O)n1Cc1ccccc1,11
17,O=C(Nc1n[nH]c2nc(-c3nccs3)c(Br)cc12)C1CC1 [SB-742251],0
18,COc1cc(Nc2nccc(N3CCC(NC(=O)Nc4cc(C)ccc4C)C3)n2)cc(OC)c1OC (stereo not shown) [GSK1379762],67

row,SMILES,%Inh [%]
1,COc1cccc(NC(=O)NC2CCN(c3ccnc(Nc4ccc(F)cc4)n3)C2)c1 (stereo not shown) [GSK1379721],0
2,Cl.Oc1ccc(-c2nc(-c3ccccc3)[nH]c2-c2ccncc2)cc1 [SB-428218],0
3,Cc1ccc(-c2cc(-c3c[nH]nc3-c3ccccn3)ccn2)cc1 [GW684088],0
4,Nc1ncnc2[nH]c(-c3ccccc3)nc12 [AH5015],91.4
5,O=C(Nc1n[nH]c2cc(-c3cccc(F)c3F)ccc12)C1CC1 [SB-733894],0
6,Cc1ccc(NC(=O)Nc2cc(C(C)(C)C)nn2-c2ccccc2)cc1 [GSK1014915],67
7,Cc1cccc(-c2nc(C)cc(Nc3ccncc3)n2)n1 [GSK257997],16
8,Cn1cncc1-c1ccc2ncnc(Nc3ccc(OCc4ccccc4)cc3)c2c1 [GW320571],11
9,CCn1c(-c2ccccn2)nc2cnccc21 [SB-736398],1
10,Cc1c(Cn2ccn3c(=O)cc(N4CCOCC4)nc23)cccc1C(F)(F)F [GSK2289044],0
11,O=C(O)COc1ncnc2cc(-c3ccc4[nH]ncc4c3)sc12,97.3
12,O=C(Nc1ccccc1)Nc1cccc(Oc2ccc3nccn3n2)c1,0
13,Cc1ccccc1-n1cnc2c(N)ncnc21 [SKF-97510],0
14,CC(=O)Nc1nc2cnc(Nc3cc(NC(=O)c4cccc(CCC#N)c4)ccc3C)nc2s1,0
15,CC1=C(C(=O)Nc2cc3cn[nH]c3cc2F)C(c2ccc(C(F)(F)F)cc2)CC(=O)N1 (stereo not shown) [GSK429286],0
16,COc1ccc(Nc2nccc(-c3cccc(NC(=O)c4cc5cc(F)ccc5[nH]4)c3)n2)cc1 [GSK1229782],19
17,O=C1NC(=O)C(N2CCc3ccccc32)=C1c1ccccc1Cl [SB-373598],99.1
